From PubChem BioAssay (NCATS)
Inconclusive results are not listed. Calls of active or inactive are those of the source. The call rests on the fitted dose curve; in most records, active means well fitted inhibition curve with a large enough effect; inconclusive means small, poorly fitted or top-dose-only effect; inactive means flat fitted curve, though single readings scatter.

Columns and labels:
Experiment in all cases: qHTS profiling for inhibitors of Plasmodium falciparum proliferation (AID 504749); further: nearly all actives have a fitted effect of over 60% in size
Settings in all cases: P. falciparum in erythrocytes, SYBR Green DNA, 72 h; series mostly up to 28.7 µM
CP192 = system: CP192
Outline: (§1)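 Fluorescence of SYBR Green-bound parasite DNA, read at 485/535 nm, served as the growth measure. Infected erythrocytes were cultured with compound 72 h; artemisinin (0.29 uM) and DMSO wells defined the normalization range.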

CP194 = system: CP194
Outline: as §1

CP201 = system: CP201
Outline: as §1

CP203 = system: CP203
Outline: as §1

CP215 = system: CP215
Outline: as §1

CP217 = system: CP217
Outline: as §1

CP237 = system: CP237
Outline: as §1

CP238 = system: CP238
Outline: as §1

CP247 = system: CP247
Outline: as §1

CP250 = system: CP250
Outline: as §1

CP252 = system: CP252
Outline: as §1

CP256 = system: CP256
Outline: as §1

CP260 = system: CP260
Outline: as §1

CP262 = system: CP262
Outline: as §1

CP265 = system: CP265
Outline: as §1

CP266 = system: CP266
Outline: as §1

CP268 = system: CP268
Outline: as §1

CP269 = system: CP269
Outline: as §1

CP286 = system: CP286
Outline: as §1

CP211 = system: CP211
Outline: as §1

Measured: Potency
Potency means the concentration at half of the fitted maximal effect.

COc1cc2c(cc1OC)-c1cc(=Nc3c(C)cc(C)cc3C)n(C)c(=O)n1CC2
active: CP192 9.53 µM | CP194 4.78 µM | CP201 4.26 µM | CP203 7.57 µM | CP215 5.36 µM | CP217 3.55 µM | CP237 3.16 µM | CP238 10 µM | CP247 5.62 µM | CP250 3.55 µM | CP252 11.2 µM | CP256 4.47 µM | CP260 3.16 µM | CP262 4.78 µM | CP265 7.94 µM | CP266 6.75 µM | CP268 1.51 µM | CP269 4.78 µM | CP286 2 µM

C[C@H](CS)C(=O)N1CCC[C@H]1C(=O)O
not listed: CP192 | CP211
inactive: all other assays above

Cc1nc2ccccn2c(=O)c1CCN1CCC(C(=O)c2ccc(F)cc2)CC1
not listed: CP194 | CP203 | CP237 | CP247 | CP286
inactive: all other assays above

CCOC(=O)C1=C(C)NC(C)=C(C(=O)OC)C1c1cccc([N+](=O)[O-])c1 (centres undefined)
active: CP237 12.6 µM | CP238 10 µM | CP252 11.2 µM
inactive: CP266

CCCCNc1ccc(C(=O)OCCN(C)C)cc1
not listed: CP194 | CP201 | CP266 | CP211
inactive: all other assays above

CN(C)CCN(Cc1cccs1)c1ccccn1
active: CP203 12 µM | CP237 2 µM | CP238 11.2 µM | CP265 10 µM
inactive: CP262

COc1cc(C(=O)OCCCN2CCCN(CCCOC(=O)c3cc(OC)c(OC)c(OC)c3)CC2)cc(OC)c1OC
active: CP237 6.31 µM | CP247 7.94 µM | CP250 10 µM | CP260 10 µM | CP265 11.2 µM | CP269 7.57 µM | CP286 10 µM

CNCCC(Oc1ccccc1OC)c1ccccc1 (centres undefined)
inactive: CP192 | CP211 | CP215 | CP237 | CP250 | CP262 | CP266

CC(C)COCC(CN(Cc1ccccc1)c1ccccc1)N1CCCC1 (centres undefined)
active: CP215 7.57 µM | CP237 5.01 µM
not listed: CP201 | CP203 | CP260 | CP268 | CP269 | CP286
inactive: all other assays above

CCCN1C[C@H](CSC)C[C@@H]2c3cccc4[nH]cc(c34)C[C@H]21
active: CP256 8.91 µM
inactive: CP192 | CP201 | CP215 | CP250 | CP262 | CP266 | CP269

NC(N)=N/N=C/c1c(Cl)cccc1Cl
active: CP262 13.5 µM | CP286 11.2 µM

CN(C)CCOC(=O)COc1ccc(Cl)cc1
not listed: CP194 | CP203 | CP237 | CP247 | CP266
inactive: all other assays above

CN(C)CC/C=C1\c2ccccc2COc2ccccc21
active: CP203 13.5 µM | CP265 11.2 µM
inactive: CP192 | CP250 | CP256 | CP262 | CP266

CCOC(=O)C1=C(C)NC(C)=C(C(=O)OC)C1c1cccc(Cl)c1Cl (centres undefined)
not listed: CP194 | CP203 | CP215
inactive: all other assays above

CN(C)CCCN1c2ccccc2Sc2ccc(C(F)(F)F)cc21
not listed: CP194 | CP203 | CP215 | CP217 | CP237 | CP260 | CP286
inactive: all other assays above

CN1C[C@H](C(=O)N[C@]2(C)O[C@@]3(O)[C@@H]4CCCN4C(=O)[C@H](Cc4ccccc4)N3C2=O)C[C@@H]2c3cccc4[nH]cc(c34)C[C@H]21
active: CP194 12 µM | CP203 10.7 µM | CP211 12 µM | CP215 13.5 µM | CP268 15.1 µM | CP269 8.49 µM

CC(C)[N+](C)(CCOC(=O)C1c2ccccc2Oc2ccccc21)C(C)C
inactive: CP201 | CP211 | CP215 | CP266

CCN(CC)CCOCCOC(=O)C1(c2ccccc2)CCCC1
inactive: CP192 | CP201 | CP211 | CP252 | CP262 | CP266
active: CP203 6.75 µM | CP215 15.1 µM | CP217 11.2 µM | CP237 2.51 µM | CP256 11.2 µM | CP260 11.2 µM | CP265 3.98 µM | CP268 15.1 µM | CP269 13.5 µM | CP286 12.6 µM

CCC(=O)c1ccc2c(c1)N(CCCN(C)C)c1ccccc1S2
inactive: CP192 | CP250 | CP262 | CP266
active: CP260 11.2 µM

c1cc(CN2CCCCC2)cc(OCCCNc2nc3ccccc3s2)c1
inactive: CP262

CC1=C(C)C(=O)C(CCCCC#CCCCC#CCO)=C(C)C1=O
active: CP194 19 µM | CP203 15.1 µM | CP215 15.1 µM | CP217 10 µM | CP265 10 µM | CP286 11.2 µM

CCN(CC)CCNC(=O)c1cc(S(C)(=O)=O)ccc1OC
inactive: CP217 | CP237 | CP238 | CP247 | CP250 | CP252 | CP256 | CP260 | CP262 | CP265 | CP286

CN(C)C/C=C(/c1ccc(Br)cc1)c1cccnc1
not listed: CP192 | CP203 | CP237 | CP211
inactive: all other assays above

CN(C(=O)CCCOc1ccc2[nH]c(=O)ccc2c1)C1CCCCC1
not listed: CP194 | CP247 | CP266
inactive: all other assays above

CN(C)CC[C@@H](c1ccc(Br)cc1)c1ccccn1
inactive: CP192 | CP211 | CP217 | CP250 | CP260 | CP262 | CP266 | CP286

Cc1nc2sccn2c(=O)c1CCN1CCC(=C(c2ccc(F)cc2)c2ccc(F)cc2)CC1
inactive: CP192 | CP201 | CP211 | CP256 | CP266 | CP268

CC(=O)[C@]1(O)Cc2c(O)c3c(c(O)c2[C@@H](O[C@H]2C[C@H](N)[C@H](O)[C@H](C)O2)C1)C(=O)c1ccccc1C3=O
active: CP194 15.1 µM | CP211 13.5 µM | CP215 10.7 µM | CP217 5.01 µM | CP237 3.55 µM | CP238 7.08 µM | CP250 6.31 µM | CP252 7.94 µM | CP256 10 µM | CP260 2 µM | CP262 12 µM | CP266 8.49 µM | CP268 9.53 µM | CP269 10.7 µM | CP286 1.41 µM

OC(CCN1CCCCC1)(c1ccccc1)C1CCCCC1 (centres undefined)
not listed: CP194 | CP260 | CP265
inactive: all other assays above

O=C(CCCN1CCC(O)(c2cccc(C(F)(F)F)c2)CC1)c1ccc(F)cc1
active: CP215 10.7 µM | CP237 7.94 µM | CP238 12.6 µM | CP247 7.08 µM | CP250 10 µM | CP260 11.2 µM | CP262 10.7 µM | CP265 10 µM | CP286 10 µM
inactive: CP201

CN(C)CCCN1c2ccccc2Sc2ccccc21
inactive: CP192 | CP262 | CP266
active: CP203 4.05 µM | CP265 2.82 µM

CC(C)(C)c1ccc(C(=O)CCCN2CCC(OC(c3ccccc3)c3ccccc3)CC2)cc1
active: CP217 7.94 µM | CP237 11.2 µM | CP238 11.2 µM | CP252 10 µM | CP260 10 µM | CP269 7.57 µM | CP286 8.91 µM

NC(N)=NC(=O)Cc1c(Cl)cccc1Cl
inactive: CP238 | CP266 | CP268
active: CP217 6.31 µM | CP250 7.08 µM | CP256 12.6 µM | CP260 10 µM | CP262 4.26 µM

CCc1cccc(N(C)C(N)=Nc2cccc3ccccc23)c1
inactive: CP192 | CP262
active: CP203 4.78 µM | CP286 8.91 µM

COc1ccc(CN(CCN(C)C)c2ccccn2)cc1
active: CP237 5.01 µM
not listed: CP194 | CP203 | CP265 | CP266
inactive: all other assays above

COCCOC(=O)C1=C(C)NC(C)=C(C(=O)OC(C)C)C1c1cccc([N+](=O)[O-])c1 (centres undefined)
inactive: CP250 | CP256 | CP262 | CP266
active: CP203 12 µM

CCCC(C(=O)OCCN(CC)CC)(c1ccccc1)c1ccccc1
active: CP192 9.53 µM | CP203 12 µM | CP215 12 µM | CP237 10 µM | CP247 8.91 µM | CP265 10 µM | CP269 12 µM | CP286 12.6 µM

OCCN1CCN(CCCN2c3ccccc3C=Cc3ccccc32)CC1
active: CP192 10.7 µM | CP194 7.57 µM | CP203 6.75 µM | CP211 12 µM | CP215 8.49 µM | CP217 7.08 µM | CP237 5.01 µM | CP238 11.2 µM | CP247 5.01 µM | CP250 6.31 µM | CP252 6.31 µM | CP256 3.55 µM | CP260 5.01 µM | CP262 6.75 µM | CP265 4.47 µM | CP266 13.5 µM | CP268 13.5 µM | CP269 9.53 µM | CP286 7.08 µM

COc1ccc(CCN(C)CCCC(C#N)(c2cc(OC)c(OC)c(OC)c2)C(C)C)cc1OC (centres undefined)
inactive: CP250 | CP265 | CP266

C=CCc1ccccc1OCC(O)CNC(C)C (centres undefined)
active: CP194 15.1 µM | CP203 10.7 µM | CP237 5.01 µM | CP238 11.2 µM
inactive: CP250 | CP262 | CP266

O=C1NCN(c2ccccc2)C12CCN(CCCC(c1ccc(F)cc1)c1ccc(F)cc1)CC2
active: CP217 8.91 µM | CP237 6.31 µM | CP238 8.91 µM | CP247 7.08 µM | CP250 10 µM | CP252 7.08 µM | CP256 5.01 µM | CP260 10 µM | CP265 5.62 µM | CP268 8.49 µM | CP286 7.08 µM
inactive: CP262
